Measured values from publication PMC12136788.
Where a chain is given by its changes, count along the chain named. Whole data set: some 5,800 sequences, median “enrichment r” near 0.68, cut for the highest 2% near 11. The full list was thinned out, with the highest values kept by preference.

T1: UNK ZnF1-6 (called full-length) (human, UniProt Q9C0B0 30-357)
T1 sequence: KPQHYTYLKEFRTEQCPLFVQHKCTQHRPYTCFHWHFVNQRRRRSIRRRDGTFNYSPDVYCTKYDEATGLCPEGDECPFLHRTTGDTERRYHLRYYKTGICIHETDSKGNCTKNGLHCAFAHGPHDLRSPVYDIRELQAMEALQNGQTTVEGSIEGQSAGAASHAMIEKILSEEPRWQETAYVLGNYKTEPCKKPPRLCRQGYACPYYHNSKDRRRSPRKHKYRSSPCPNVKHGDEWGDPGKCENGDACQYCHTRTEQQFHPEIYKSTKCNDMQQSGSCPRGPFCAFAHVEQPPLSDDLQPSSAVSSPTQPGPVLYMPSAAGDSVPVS

B1: ENSG00000136451:be:win_3701|3pUTR|ENSG00000136451|bound_else_gene|NA|bound_elsewhere_windowed (ssRNA)
RNA: GGGAGUUCUACAGUCCGACGAUCUCUCUGGUGGGCUGGCAGUCAUAAUUCACAAUUCAGACAGCCCAGGCUUCCUCCACAGUGGUCCAAGGAGCAGUCCUCAGUGGGGGCAGGUGUGGGCCCUACCCCUAAGCUAGAAUGUGGCAACAGAGGAUUGAGCAUCA
B2: ENSG00000107863:be:win_451|CDS|ENSG00000107863|bound_else_gene|NA|bound_elsewhere_windowed (ssRNA)
RNA: GGGAGUUCUACAGUCCGACGAUCUUGGAACUUAGUGUUAUGCCAAAAGAUGAAGACAUUCUCCAAGUGCUACAGUUUACAAAGGAUGUCACAGCACUGGCAUAUUCUCAAGAUGCCUACCUGAAAGGCAACGAAGCUUAUAGCCAACAGAGGAUUGAGCAUCA
B3: chr9:96387934:96388035:-|3pUTR|ENSG00000165244|msi1|total|mutant (ssRNA)
RNA: GGGAGUUCUACAGUCCGACGAUCAAUAUUUUGUAAAUAUGGACUGCACAGUACAGGGCCGAAAACUACAUAUUGUGGGAAGCCCGAUUUUGCAAGUUUAAUGCAUUCAUUGGAAGCAGUUCUCACAGGAAGCACUUUCUGAAUCAACAGAGGAUUGAGCAUCA
B4: chr20:32237940:32238012:+|3pUTR|ENSG00000101346|msi1_unk|FALSE|overlapping (ssRNA)
RNA: GGGAGUUCUACAGUCCGACGAUCUUUCAAAGAUACAAAUAUUUACAUAGUUUUAAUCAUGUAAUAUAUACAAUUUAAUGUCCUAGUGUUUUACUUAAUAGUGUAUCAUGUUUUCCCUGUUGGUAUGUAGCCUGGAUAAAUGCUCAACAGAGGAUUGAGCAUCA
B5: chr17:3662948:3663056:-|3pUTR|ENSG00000213977|unk|total|mutant (ssRNA)
RNA: GGGAGUUCUACAGUCCGACGAUCAGUUUGAUACAAAAUGUUUUUAUCGUACUCUUUGGAGAUGCCCAUUCUACUUUUGAAUUCCGCUUUUACUAAUUCGCAUCUGGAAGCUCAGCAAGUGCACAAGCCUUACUUUGGUUACCGCAACAGAGGAUUGAGCAUCA
B6: chr5:76617584:76618642:-|CDS|ENSG00000164220|control|control|control (ssRNA)
RNA: GGGAGUUCUACAGUCCGACGAUCUGAUGGCUUAUAUUUUAUAUAUCUCAUAGCUUUGUGCCUGGGUAGUCUUAAUAGUUGCUUAGAUCCAUUCCUUUAUUUUCUCAUGUCAAAAACCAGAAAUCACUCCACUGCUUACCUUACCAACAGAGGAUUGAGCAUCA
B7: chr4:168927217:168927233:+|3pUTR|ENSG00000129116|msi1_unk|total|mutant (ssRNA)
RNA: GGGAGUUCUACAGUCCGACGAUCAACCACCCAAAUGACCAAGGCAUAUACCGUAUUUGGAGGAAUCAGGGGUUUGGAAGGAGCCGGGAGGAGAAUGAAGGAAAAUGCAACCAGCAUGAUUACCGUGUGUUCAUUCCGAUAAAACAACAGAGGAUUGAGCAUCA
B8: ENSG00000198589:be:win_7401|CDS|ENSG00000198589|bound_else_gene|NA|bound_elsewhere_windowed (ssRNA)
RNA: GGGAGUUCUACAGUCCGACGAUCUUCUCAACUACUCAUAGAGCCCCAUCCUCCCAGAGGUUCUGCCAUGCAAGUGAGUCCAUUGAUGUUCACAGACAAAGCCCAGCAGGAUGUUAUCAUGGUCCUCAAGUUUCCCUCCAACUCCAACAGAGGAUUGAGCAUCA
B9: chr5:128187618:128187661:+|3pUTR|ENSG00000064651|msi1_unk|total|mutant (ssRNA)
RNA: GGGAGUUCUACAGUCCGACGAUCUCCUUUAUAAGUCAUUAAAAUAAUGUUUCAUCAAAUGGUUAAAUGGACCACUGGUUUCUCCGAGAAAUGUUUUCCGGCUUAAUUCAUUCAAUUGUCAAGUACACUCCGUCUUAAUACACUCAACAGAGGAUUGAGCAUCA
B10: chr1:159061598:159062691:-|three_prime_utr|ENSG00000163568|control|control|control (ssRNA)
RNA: GGGAGUUCUACAGUCCGACGAUCUCAAUCAGAUUGUAAGUUACCUGAAAGCUGCAGUUCACAGGCUCCUCUCUCCACCAAAUUAGGAUAGAAUAAUUGCUGGAUAAACAAAUUCAGAAUAUCAACAGAUGAUCACAAUAAACACAACAGAGGAUUGAGCAUCA
B11: chrX:107070192:107070425:-|CDS|ENSG00000089682|control|control|control (ssRNA)
RNA: GGGAGUUCUACAGUCCGACGAUCCGUUCUAGGAGCCAAAUGGCAGAAAAGGACUGGGAGGACCUCAACAUUUAGUAUUCUCUUAGUUUCCUUGCUUUCAGAAACAGUGUUCACAUCUUCAGCCAUGUAUGGCAUUCCCCAUCUCAACAGAGGAUUGAGCAUCA
B12: chr10:95606323:95606429:-|3pUTR|ENSG00000059573|unk|FALSE|bound_elsewhere (ssRNA)
RNA: GGGAGUUCUACAGUCCGACGAUCCCAUGGCUGCUUUGUGUCACCUCAGUGACUUACAGUCCCCCUUGGCAUUUAGUUGGUACUAGAGCCAGUCAUCCUUAACAAAUCUUUUCACAUUUUAUUUCUUUCACAUGUAGUCAUCUUCAACAGAGGAUUGAGCAUCA
B13: chr10:95606323:95606429:-|3pUTR|ENSG00000059573|unk|total|mutant (ssRNA)
RNA: B12 RNA with U73C, A74C, U83C, A84C, U134C, A135C
B14: chr14:106116634:106116941:-|CDS|ENSG00000211941|control|control|control (ssRNA)
RNA: GGGAGUUCUACAGUCCGACGAUCUGGAUCCGCCAGGCUCCAGGGAAGGGGCUGGAGUGGGUUUCAUACAUUAGUAGUAGUAGUAGUUACACAAACUACGCAGACUCUGUGAAGGGCCGAUUCACCAUCUCCAGAGACAACGCCCAACAGAGGAUUGAGCAUCA
B15: ENSG00000070961:be:win_4601|3pUTR|ENSG00000070961|bound_else_gene|NA|bound_elsewhere_windowed (ssRNA)
RNA: GGGAGUUCUACAGUCCGACGAUCUCAGACUAUCAAACUACAAGAGAACCUUAGUCUUUUUUGUUUUUGUCUAAACAUGUUAGUUUAGUGAUGUCUUGGUGAACUGUGAGUGAACUGUAUUGAUUUUUCUAAUCUUUAGAGACCCAACAGAGGAUUGAGCAUCA
B16: ENSG00000157823:stop:overlap|stop_codon|ENSG00000157823|stop_codon|NA|stop_codon (ssRNA)
RNA: GGGAGUUCUACAGUCCGACGAUCUCCGCUUCUACCAGCGUUUCAAGAAAUUCAACAGCAGAUUGUUCGAGAGACUUUCCAUCUAGUCCUCAAGCGGGAUGACAACAUCUGUAACUUCUUGGAGGGUGGAAGUUUGAUUGGUGGCAACAGAGGAUUGAGCAUCA
B17: chr13:42321371:42321394:+|3pUTR|ENSG00000023516|msi1_unk|FALSE|overlapping (ssRNA)
RNA: GGGAGUUCUACAGUCCGACGAUCUUCUGUUUAUGGUGUAAUCAUUCUGAGGUGAGGCUUUUCUUAUUUCCUUUGCAUUUUGCUAGAGCUGUGCUGAGUUCAGCAUUUGCUUAUUUAACCACUACAUAAUGACAGACCAGUUAUCAACAGAGGAUUGAGCAUCA
B18: chr8:23844609:23844711:-|3pUTR|ENSG00000159167|msi1|FALSE|unique (ssRNA)
RNA: GGGAGUUCUACAGUCCGACGAUCUUUAGGGGUGUUGACACACCAGUUUUGAGUGUACUGUGCCUGGUUUGAUUUUUUUAAAGUAGUUCCUAUUUUCUAUCCCCCUUAAAGAAAAUUGCAUGAAACUAGGCUUCUGUAAUCAAUCAACAGAGGAUUGAGCAUCA
B19: chr7:7573188:7573293:+|CDS|ENSG00000164654|unk|total|mutant (ssRNA)
RNA: GGGAGUUCUACAGUCCGACGAUCCCAUAUUUCCACGAUCGUGUUGCUUCCUUCUAUGAAGGUCAGGUUGCAAUAUGGGAUCUCCGAAAAUUUGAGAAGCCAGUUUUGACAUUGACUGAGCAACCAAAACCCUUAACAAAAGUACAACAGAGGAUUGAGCAUCA
B20: chr15:67202635:67202736:-|3pUTR|ENSG00000103591|msi1|FALSE|unique (ssRNA)
RNA: GGGAGUUCUACAGUCCGACGAUCUGCCAAAAUUGCCCUUAUCAUGUUGGCUGCCUGACUUGUUUAUAGGGUCCCCUUAAUUUUAGUUUUUAGUAGGAGGUUAAGGAGAAAUCUUUUUUUUCCUCAGUAUAUUGUAAGAGAGUGCAACAGAGGAUUGAGCAUCA
B21: chr18:2804133:2804242:+|3pUTR|ENSG00000101596|unk|FALSE|unique (ssRNA)
RNA: GGGAGUUCUACAGUCCGACGAUCGGUUAAAGAGAAAUGACUUUUUAGGAACUAGACUUGAACGUAUAAUUAAUAUGUGGAACUAGUUUGCUUUUAUAAUUCAUUGUAUCAAGAAGGAGUCAUGUUUUAAAUCCAAGGCAUUGACAACAGAGGAUUGAGCAUCA
B22: chr7:157269180:157269282:+|3pUTR|ENSG00000009335|unk|FALSE|unique (ssRNA)
RNA: GGGAGUUCUACAGUCCGACGAUCAUUUUAGGUUGUUUUAUGUUGAAUGUUCUAUAUCUUAUUAGUUAAUUUGUAUAUUUUAUUAGUAUUUUGGAAAUAGCAUAUCUGAGACUGAAGAGAAAUUGACAAUUCACUUAUUUGUGGCAACAGAGGAUUGAGCAUCA
B23: chr19:34469546:34469571:+|3pUTR|ENSG00000126261|msi1_unk|FALSE|overlapping (ssRNA)
RNA: GGGAGUUCUACAGUCCGACGAUCGUUGCCUUUUUAAUGUAAAUACCCGUAGGUAUCAUUAAUAGUUUCAAAAUAUUGUGGUUUAGUAAAGUUGAUACCUGGUUAUAAAUAUUAUGCCUUUAUUUUUGGCUAGAAGAAGAAUUACAACAGAGGAUUGAGCAUCA
B24: chr1:68475836:68475940:-|3pUTR|ENSG00000024526|unk|FALSE|unique (ssRNA)
RNA: GGGAGUUCUACAGUCCGACGAUCAUGCCCAGGGCCUAACUUACACUAAUUAAAUCUGAAUUUUGGGGAUGUUGUAUAGGGAUUAGUAUUUUUUUUAAUCUAGGUGAUUCCAAUAUUCAGCCAACUGUGAGAAUCAAUGGCCUACAACAGAGGAUUGAGCAUCA
B25: chr7:157269180:157269282:+|3pUTR|ENSG00000009335|unk|total|mutant (ssRNA)
RNA: B22 RNA with U28C, A29C, U62C, A63C, U83C, A84C, U97C, A98C
B26: chrX:135156539:135157311:-|three_prime_utr|ENSG00000169551|control|control|control (ssRNA)
RNA: GGGAGUUCUACAGUCCGACGAUCUUUAUUCUGUUUAUCUUUCCUUUUAUGAGCAGUAAAGGGGCUGGUUUAACUUAAAAGGUUAGCUUAGUAAGCCUAAAUAGUAUUUUAUAUAUGACUUUUCUGGCAAAUCUAAUUGAGACACAACAGAGGAUUGAGCAUCA
B27: chr17:29548703:29548809:+|3pUTR|ENSG00000160551|unk|FALSE|bound_elsewhere (ssRNA)
RNA: GGGAGUUCUACAGUCCGACGAUCAGCACUUGUGAGUGAAAAAUCAUGUAAUUAUCUGUAAAUAUGUAGCUAACAAAUUGACCUAGUUUCUGUAUUUUUUUGUUUUUGUACUAAAGUUUAUAGGUCUGUGCCAGCUAGAGAGAACAACAGAGGAUUGAGCAUCA
B28: chr2:65312585:65312700:-|3pUTR|ENSG00000198369|unk|FALSE|unique (ssRNA)
RNA: GGGAGUUCUACAGUCCGACGAUCUGGACCAGGGCUAGAAUGGGGAUUUCAGGUUUCUAUGAGCCUCCCCAUUACCCCUAAAGUAGAACAUUUUUUAAAUUGUGUUGCCACCACUUCUAAAAAUUUAGCAAUAUUAGAAUAGGACAACAGAGGAUUGAGCAUCA
B29: chr1:68475836:68475940:-|3pUTR|ENSG00000024526|unk|total|mutant (ssRNA)
RNA: B24 RNA with U76C, A77C, U83C, A84C, U100C, A101C

What follows are binders tested against T1, UNK ZnF1-6 (called full-length) (assay: nsRBNS (natural sequence RNA bind-n-seq); RBNS binding buffer (assumed for nsRBNS): 25 mM Tris pH 7.5, 150 mM KCl, 3 mM MgCl2, 0.01% Triton X-100, 500 ug/ml BSA, 20 U/ml SUPERase-In, 4 C; UNK is unkempt and MSI1 is Musashi-1; names of the RNAs are library labels; protein concentration not given here; high values mean tight binding).

Binder | binding signal [enrichment R]
B1 | 0.776
B2 | 0.399
B3 | 0.299
B4 | 4.06
B5 | 0.437
B6 | 4.63
B7 | 0.58
B8 | 0.555
B9 | 0.678
B10 | 1.86
B11 | 3.69
B12 | 15.5
B13 | 6.24
B14 | 1.12
B15 | 2.66
B16 | 0.633
B17 | 0.605
B18 | 0.924
B19 | 0.291
B20 | 15.9
B21 | 0.789
B22 | 19.7
B23 | 9.94
B24 | 11.6
B25 | 0.843
B26 | 1.68
B27 | 6.33
B28 | 13.9
B29 | 0.698
